Data taken from PubChem BioAssay (NCI).
This is part of a sample that, as a whole, favours compounds with a hit. Of some 83,000 tested, about 20% had one in any assay.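 Growth was measured after 48 h exposure to one concentration of compound in 96-well plates. Values under 10 count as active.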 Activity calls are given as the source filed them.

Tests used:
Test in all cases: NCI-60 one-dose screen, 48 h (100 = growth as untreated, 0 = no growth, -100 = all killed)
Conditions in all cases: 10 µM unless noted
[1] = test system: NCI-H23 lung
[2] = test system: NCI-H226 lung
[3] = test system: NCI-H322M lung
[4] = test system: HOP-62 NSCLC
[5] = test system: NCI-H460 lung
[6] = test system: HOP-92 NSCLC
[7] = test system: NCI-H522 lung
[8] = test system: A549/ATCC NSCLC
[9] = test system: 786-0 renal
[10] = test system: COLO 205 colon
[11] = test system: DU-145 prostate
[12] = test system: K-562 leukemia
[13] = test system: MALME-3M melanoma
[14] = test system: MDA-MB-231 breast
[15] = test system: RXF 393 renal
[16] = test system: SF-268 CNS
[17] = test system: SF-295 CNS
[18] = test system: SF-539 CNS
[19] = test system: UACC-257 melanoma
[20] = test system: M14 melanoma

Measured: growth

Ic1ccc2[nH]cc(SSc3c[nH]c4ccc(I)cc34)c2c1
active: [5] -11.5% | [6] -6.72% | [7] -48% | [10] -37.1% | [12] 9.29% | [14] 7.64% | [16] -18.1% | [17] -19.1%
inactive: [1] 17.9% | [2] 24.9% | [3] 57.8% | [4] 30.4% | [8] 21.8% | [9] 41.6% | [11] 72.5% | [13] 73.2% | [15] 46.4% | [18] 21.3% | [19] 34.6% | [20] 27.6%

COc1ccc(C2CC(c3ccc4ccccc4c3)=NN2c2nc(O)c(C3=c4cc(OC)ccc4=NC3=O)s2)cc1 (stereo not given)
active: [1] -29.8% | [2] -70.6% | [3] -17% | [4] -60.7% | [5] -39.8% | [6] -67.7% | [7] -74.1% | [8] -72.4% | [9] -73.3% | [10] -73.3% | [11] 1.32% | [12] 0.0361% | [13] -61.7% | [14] -54.7% | [15] -66.3% | [16] -32.5% | [17] -59% | [18] -27.9% | [19] -52.5% | [20] -67.1%

Cc1ccc(S(=O)(=O)N/N=C2\CC3CCC2(C)C3(C)C)cc1 (stereo not given)
inactive: [1] 237% | [2] 96.9% | [3] 116% | [4] 103% | [5] 108% | [6] 95.6% | [7] 63.1% | [8] 81.8% | [9] 103% | [10] 113% | [11] 105% | [12] 120% | [13] 103% | [14] 89% | [15] 89.4% | [16] 116% | [17] 94% | [18] 102% | [19] 87.8% | [20] 77.9%

CC[C@@H]1NC(=O)[C@@H]2CCCCN2C(=O)[C@@H]2CCCN2C(=O)[C@@H](NC(=O)[C@H](Cc2cc(F)cc(F)c2)NC(=O)Nc2ccc(C3CC3)cc2F)[C@H](C)OC(=O)[C@@H]2C[C@@H](C)CN2C1=O
active: [6] -3.81% | [10] -40.4% | [14] -31.2% | [15] -4.47% | [17] -10.1%
inactive: [1] 25.7% | [2] 15.5% | [3] 41.1% | [4] 26.7% | [5] 13.5% | [7] 19.9% | [8] 19.9% | [9] 16.4% | [11] 20% | [12] 10.4% | [13] 16.9% | [16] 22% | [18] 24.1% | [19] 10.7% | [20] 16.8%

O=C(O)c1cc([N+](=O)[O-])ccc1Br
inactive: [1] 105% | [2] 97.8% | [3] 94.1% | [4] 109% | [5] 105% | [6] 91.4% | [7] 97.3% | [8] 101% | [9] 102% | [10] 115% | [11] 106% | [12] 100% | [13] 102% | [14] 101% | [15] 110% | [16] 102% | [17] 97.2% | [18] 94.8% | [19] 102% | [20] 98.3%

C=C(C)[C@@H]1CC[C@]2(C(=O)O)CC[C@]3(C)[C@H](CC[C@@H]4[C@@]5(C)C/C(=C/c6ccco6)C(=O)C(C)(C)[C@@H]5CC[C@]43C)[C@@H]12
active: [1] -58.6% [100 µM] | [2] -37.5% [100 µM] | [3] -87.9% [100 µM] | [4] -85.2% [100 µM] | [5] -55.6% [100 µM] | [6] -86.4% [100 µM] | [7] -72.7% [100 µM] | [8] -73.7% [100 µM] | [9] -60.4% [100 µM] | [10] -73.1% [100 µM] | [11] -35% [100 µM] | [12] 8.08% [100 µM] | [13] -82.3% [100 µM] | [14] -60.8% [100 µM] | [15] -98.2% [100 µM] | [16] -41.5% [100 µM] | [17] -82.8% [100 µM] | [18] -77.8% [100 µM] | [19] -64.1% [100 µM] | [20] -62.6% [100 µM]

CC(C)(C)c1cc(C(=O)Nc2cc3ccccc3cc2C(=O)NCCN)cc(C(C)(C)C)c1
active: [1] -52.4% | [2] -51.9% | [3] -78.3% | [4] -80.8% | [5] -70.4% | [6] -70.3% | [7] -47.3% | [8] -60.7% | [9] -92% | [10] -80.9% | [11] -96.9% | [12] -76.9% | [13] -38.1% | [14] -79.9% | [15] -90.4% | [16] -80.7% | [17] -85.5% | [18] -68.8% | [19] -36.1% | [20] -81.2%

O=C(COc1cccc(/C=C2\Oc3ccccc3C2=O)c1)c1ccc([N+](=O)[O-])cc1
inactive: [1] 79.9% | [2] 85.8% | [3] 115% | [4] 103% | [5] 95.7% | [6] 78.1% | [7] 57% | [8] 90% | [9] 102% | [10] 107% | [11] 111% | [12] 70.7% | [13] 108% | [14] 72.6% | [15] 97.6% | [16] 96.2% | [17] 197% | [18] 97.4% | [19] 97.6% | [20] 100%

O=c1[nH]c2cc(Cl)c(Cl)cc2n2cc3ncccc3c12
inactive: [1] 90.6% | [2] 89.2% | [3] 97.9% | [4] 80.6% | [5] 62.8% | [6] 87.3% | [7] 43.8% | [8] 91.2% | [9] 92.2% | [10] 90.4% | [11] 100% | [12] 65.5% | [13] 128% | [14] 89.4% | [15] 112% | [16] 95.1% | [17] 58.5% | [18] 112% | [19] 97.8% | [20] 101%

Clc1ccc2nc(-c3ccc(-c4ccc(/C=N/NC5=NCCN5)cc4)s3)cn2c1
inactive: [1] 106% | [2] 94.9% | [3] 98.3% | [4] 98.6% | [5] 100% | [6] 76.5% | [7] 106% | [8] 99.9% | [9] 95.5% | [10] 107% | [11] 101% | [13] 94.3% | [14] 96.3% | [15] 82.5% | [16] 94.2% | [17] 97.2% | [18] 83.1% | [19] 101% | [20] 97.7%
active: [12] 4.14%

O=[N+]([O-])c1cccc(N=NNc2cccc([N+](=O)[O-])c2)c1
inactive: [1] 95.2% | [2] 108% | [3] 101% | [4] 110% | [5] 100% | [6] 64.4% | [7] 78% | [8] 86.7% | [9] 90.4% | [10] 113% | [11] 86.2% | [12] 103% | [13] 102% | [14] 78.8% | [15] 90.2% | [16] 93.5% | [17] 95.6% | [18] 97.6% | [19] 103% | [20] 102%

O=C(Nc1ccc(C(=O)/C=C/c2ccc(N3CCOCC3)cc2)cc1)Nc1ccc([N+](=O)[O-])cc1
inactive: [1] 83.4% | [2] 45% | [3] 63.1% | [4] 105% | [5] 67.9% | [6] 120% | [7] 84.1% | [8] 81.3% | [9] 111% | [10] 109% | [11] 98% | [12] 68.6% | [13] 108% | [14] 94.8% | [15] 119% | [16] 97.1% | [17] 103% | [18] 109% | [19] 99% | [20] 110%

CCN(CC)CC(C)Nc1ccc(C)c2sc3ccccc3c(=O)c12 (stereo not given)
inactive: [1] 65.9% | [2] 74.2% | [3] 91.8% | [4] 76.3% | [5] 19.5% | [6] 38.2% | [7] 64.8% | [8] 32.7% | [9] 53.1% | [10] 37.9% | [11] 82% | [12] 44.2% | [13] 65.2% | [14] 28.7% | [15] 39.5% | [16] 58.9% | [17] 76.2% | [18] 44.2%
active: [19] 0.527% | [20] 3.81%

Cc1ccc(NC(=S)/N=c2/n(-c3ccccc3)nc3n2CCN3C2=NCCN2)cc1
inactive: [1] 104% | [2] 92.3% | [3] 103% | [4] 92.7% | [5] 104% | [6] 75.3% | [7] 96.7% | [8] 106% | [9] 53.5% | [10] 106% | [11] 111% | [12] 121% | [13] 113% | [14] 92.9% | [15] 101% | [16] 109% | [17] 99.3% | [18] 102% | [19] 109% | [20] 82.8%

COc1ccc2[nH]c(C(=O)N3CCN(C(=O)OCc4ccc5c(Br)cc(Br)c(O)c5n4)CC3)cc2c1
active: [1] -78.2% | [2] -84.3% | [3] -87.1% | [4] -67% | [5] -60.3% | [6] -83.9% | [7] -78.4% | [8] -79.5% | [9] -93% | [10] -83.1% | [11] -97.8% | [12] 2.19% | [13] -95.3% | [14] -84.6% | [15] -87.9% | [16] -80.2% | [17] -87.8% | [18] -99.8% | [19] -59.1% | [20] -77.9%
